Measured values as given in article PMC13494018.

B1: design_376_bf9d4634-8475-4fdb-a175-1db49a23bdcd_2064_dldesign_0_cycle1_af2pred (protein)
chain: SEKEEIIKRAKEVAERARKVAAEAKEIGPAALPVLNKATEARALANAARDLAEAGGNLEVAKEVLKEAEELLKKAEEELKKLKKE
B2: design_376_bf9d4634-8475-4fdb-a175-1db49a23bdcd_1553_dldesign_0_cycle1_af2pred (protein)
chain: HEEAEKAIEKAKEYFKELVKELEKLDPKAGAKMKELAEKGKKVLERMKEYSPEDVKETAESIMKGAEKEFEKLKKEAEA
B3: design_376_bf9d4634-8475-4fdb-a175-1db49a23bdcd_888_dldesign_0_cycle1_af2pred (protein)
chain: GVVEKAKKISEAVRAEHKAKATTKLAKADPSQAAAAKAAAEEAKKAAEKAEEADKETAKAAKAAGKEAEAAAKA
B4: design_376_bf9d4634-8475-4fdb-a175-1db49a23bdcd_2363_dldesign_0_cycle1_af2pred (protein)
chain: AEEEAKQKELIKEMARHIQEAREYRNAAEKLPEKKEEYVKKALEHVEKALEAAEELIKNPKYKEYGEKGKKRAEEVRKKIEEVK
B5: design_376_bf9d4634-8475-4fdb-a175-1db49a23bdcd_1727_dldesign_0_cycle1_af2pred (protein)
chain: STEEAIKKALEMAEKIAKATPETGAEATKIRDELLEYIAEFAEKGTVEGTKAVAEALREQAEKASPEAAKSLRAAARFAEALAKAKA
B6: design_376_bf9d4634-8475-4fdb-a175-1db49a23bdcd_1821_dldesign_0_cycle1_af2pred (protein)
chain: SNVKEANKKIDEATKLLVDARKAVYEKGKAAGPEVAAGAQKIIAGAVRGDVAPALADTPEVAALAKQMQAALDKAEKLENEAVKLLS
B7: design_376_bf9d4634-8475-4fdb-a175-1db49a23bdcd_2272_dldesign_0_cycle1_af2pred (protein)
chain: AEEYLKEAKKYLEEAKKVAEKNPKAKPAYERGKKKYEEYLKKAKETGDYEEYAKKAYIAADQALEHAEFIAK
B8: design_376_bf9d4634-8475-4fdb-a175-1db49a23bdcd_1567_dldesign_0_cycle1_af2pred (protein)
chain: SAEEEIKKKAKELEKAGAAALFELADASKEEAPKYAAKIDKAIADLKALGKAATPELGKELFAKADKLQATRDRIMEDIES
B9: design_596_3e5f537c-0703-45f0-993f-ff416531349a_8_dldesign_0_cycle1_af2pred (protein)
chain: EEEEREKVIKKAKEVLDRNGKKALEYAKIVPEVAPEVEKTIKESRAEIEKAAGLSLEEAQKAAAAAVHKVQELRAEAYFLAEKKK
B10: design_376_bf9d4634-8475-4fdb-a175-1db49a23bdcd_1797_dldesign_0_cycle1_af2pred (protein)
chain: AADEAKAKAKAALDAAAAAAAKVDPKKAPEVKARAAKAKATLDKLYADFKDDPEIATEVANIFLKGAEALLKEIKAA
B11: design_376_bf9d4634-8475-4fdb-a175-1db49a23bdcd_2229_dldesign_0_cycle1_af2pred (protein)
chain: MAEKIKKAITEAREKYADARGYAYAAKKDPKFLPEAVKAADAAAAAWEALAKLDPANKAIYDANAAKAKAIGDAAKAAL
B12: design_376_bf9d4634-8475-4fdb-a175-1db49a23bdcd_800_dldesign_0_cycle1_af2pred (protein)
chain: AKAELEKLKKEAAKHRQEMYFYGKASAKLGPKYKAEYEEHYAKALEAAKKIKELDPEEGKKYEEIVLKTKKRLEKEL
B13: design_596_3e5f537c-0703-45f0-993f-ff416531349a_338_dldesign_0_cycle1_af2pred (protein)
chain: GSMEEKKKKEVEEAEKEAEKILEKAKKEAEKAAKKSPAQAVEVALEALSELKYLGSKYPEKAEEFEKRGRELVEEYKKKAE
B14: design_376_bf9d4634-8475-4fdb-a175-1db49a23bdcd_1182_dldesign_0_cycle1_af2pred (protein)
chain: EEEEKQKVKEEAAKNVEEAVEAAGELIAKHPELREKAYKLRKEAIRLSQEAGKAAEKDLEEGKKYLEESKEKVKEIKKLAEE
B15: design_376_bf9d4634-8475-4fdb-a175-1db49a23bdcd_2406_dldesign_0_cycle1_af2pred (protein)
chain: HMEELEKLLKEAEKAAKEAAEAYKKDPAEGKKWASKARDLSIEAISLDPSAYEKAKEIAEKVAEVDPEAGKKIKAILERTYEALKRA
B16: design_376_bf9d4634-8475-4fdb-a175-1db49a23bdcd_1228_dldesign_0_cycle1_af2pred (protein)
chain: DAALKALATKLQEEGLAWADKAYEAMQIIDPKEAPKVASDILRDFARANKLYAEDPAKGAAALAAARAKVEAIVALAKKVS
B17: design_376_bf9d4634-8475-4fdb-a175-1db49a23bdcd_2333_dldesign_0_cycle1_af2pred (protein)
chain: SEIAEKLAEWAEKAKASTREEAKAILDELLADEETKEYAELALEIVKDIAGEDAPAEAIGLALRIASDAAEA
B18: design_376_bf9d4634-8475-4fdb-a175-1db49a23bdcd_2428_dldesign_0_cycle1_af2pred (protein)
chain: MEEAIKKLKEIAKKLKELSKEAEKLAKEYPKVKNEALKVSGYAETAADQAESALKNKEKAAEAAKWAEKRLEKVEKDLKEVKKKAK
B19: design_376_bf9d4634-8475-4fdb-a175-1db49a23bdcd_1954_dldesign_0_cycle1_af2pred (protein)
chain: MTAEEAIKKIEEAAEKASKELKEIGKKNPAVAAYAKAASERVKRRAKRAIKEIKEKGLTGVQAEGLAEAASYFAEDQAENAKKKAEEA
B20: design_376_bf9d4634-8475-4fdb-a175-1db49a23bdcd_869_dldesign_0_cycle1_af2pred (protein)
chain: REAALAAGAARLEAALAASPAAPAAAAALRAALEAGADAADVILAVQDVLAEAGAAKEDLSAAAKAAAEAVRLYS
B21: design_376_bf9d4634-8475-4fdb-a175-1db49a23bdcd_746_dldesign_0_cycle1_af2pred (protein)
chain: MEKAEEMGERLIEAVKESPEKAREVAEEMVRRAKEGDVEEAAAIAQAVAEAYAVAVKENKEAAEIVREALREVQEIGRKKR
B22: design_596_3e5f537c-0703-45f0-993f-ff416531349a_73_dldesign_0_cycle1_af2pred (protein)
chain: AEKEKEAQKLLEEMVEYGEKKAKEAEKLNPKAGERIRRARERYEKYAKDPEKAKQYVEALKEYADHVVEAAKK
B23: design_376_bf9d4634-8475-4fdb-a175-1db49a23bdcd_2251_dldesign_0_cycle1_af2pred (protein)
chain: GAASAAEEAKGHAIAAEAYALSGKKKEEALEDAKKAGEYAKKATPEYQAAVKKLFEKKVERVKAKPESAETAEKMKALFEEVVA
B24: design_376_bf9d4634-8475-4fdb-a175-1db49a23bdcd_1192_dldesign_0_cycle1_af2pred (protein)
chain: GTEKTKKISDHLRKAVSAAKKAVAIAKKAGIGEEMQKTFSELRDAVVDGDLEKAKEYAKKLLELGKKVPEAYEYAKEAAEEALKAVE
B25: design_376_bf9d4634-8475-4fdb-a175-1db49a23bdcd_1294_dldesign_0_cycle1_af2pred (protein)
chain: SVKENTKEAAKKLEEKYGAEFAKIGPEYAAKMAAAAKEAAKKPTSADAIILMRDAYDELKKEADAALAAA
B26: design_376_bf9d4634-8475-4fdb-a175-1db49a23bdcd_1019_dldesign_0_cycle1_af2pred (protein)
chain: ILKEFAKLVSEAIKKATKADGLNGADIVWKEAEKSFKEVKEALKKGEEEAKKALEKAKERLEKAVEEAKKRGEA
B27: design_376_bf9d4634-8475-4fdb-a175-1db49a23bdcd_2298_dldesign_0_cycle1_af2pred (protein)
chain: GLEEKAKKAVEKAKEYLKKAKAAMEKGDYKSALAYAEQAIHAATAAIKIAKEDPSLKELEEEAKKILEEAKKLLEEAEKKL
B28: design_596_3e5f537c-0703-45f0-993f-ff416531349a_46_dldesign_0_cycle1_af2pred (protein)
chain: KYKELLKKAKELYEKAIAAAGDPAKAAAELKKANAAFTDALAEARAESKENFKKVRKEYGELKAKYEAAKAAA
B29: design_376_bf9d4634-8475-4fdb-a175-1db49a23bdcd_1609_dldesign_0_cycle1_af2pred (protein)
chain: AKEEARELAEKAYEAAKSTSEDLREDVEKDGIGPKAVKSISDNMIEWIEKVHEEVKVDEEAHKIAEEAIKYAKEEGEKNIELAKKR
B30: design_376_bf9d4634-8475-4fdb-a175-1db49a23bdcd_1020_dldesign_0_cycle1_af2pred (protein)
chain: MGKKIHDVVKKAAEEARKAAEKAGADGELVRKAAYTAGWYYIAGDEEEAKKIVELAKKAEPKFAKTVEELMKKALEAAKKALEE
B31: design_376_bf9d4634-8475-4fdb-a175-1db49a23bdcd_2407_dldesign_0_cycle1_af2pred (protein)
chain: MEEEEKKKKEEAKKLAKELGNLLIEAFDADVEDEEKGEEKLKEAKKLAKELKKLDPELGKKAEKRIKRFEESMKIAKELKEK
B32: design_596_3e5f537c-0703-45f0-993f-ff416531349a_232_dldesign_0_cycle1_af2pred (protein)
chain: LKAEAAEKSAEARELIAEAETLAKNIKNLSKEEAKEALKVAEEALKKAKEAAKLMAKVGEEELGKKLLERAKKAYKETKEAVKKKLK
B33: design_376_bf9d4634-8475-4fdb-a175-1db49a23bdcd_2270_dldesign_0_cycle1_af2pred (protein)
chain: SMAREKARKESEELRELVKKAREIAKEAKEKAKEKGPEAQKIAKEAAKEAAKAVWYFPDKEKSEKALQKAEELLKEI
B34: design_376_bf9d4634-8475-4fdb-a175-1db49a23bdcd_1417_dldesign_0_cycle1_af2pred (protein)
chain: MEEDEKKVEEVKKRGKEVAEKAKKSTPEEAEELRKEFTRYAAEVGGKASPEARNKIQEIRAEANGEIALAIIKKK
B35: design_376_bf9d4634-8475-4fdb-a175-1db49a23bdcd_2226_dldesign_0_cycle1_af2pred (protein)
chain: KYKEEAKKKTEEELEKAAKAVSKENAPKVEKVKKEALKALEEDFSKAAEIIRNFAKEEKENHDVVKKYAAKASEALYEARAAKEVEER
B36: design_376_bf9d4634-8475-4fdb-a175-1db49a23bdcd_1125_dldesign_0_cycle1_af2pred (protein)
chain: VEEAAKKAKEKVKEVAEKATKEAPETADIAKALAENAEKKIDELAKKGAPKEALEKAAEKAIKTIKAVKKSALELK
B37: design_376_bf9d4634-8475-4fdb-a175-1db49a23bdcd_1330_dldesign_0_cycle1_af2pred (protein)
chain: AVEEKLKEYTKKAEEYIEKLEKLDPEKAKELRKELEEAKKLTPEEALKKVKEIAAKASEAYYQAKAEEDAKK
B38: design_376_bf9d4634-8475-4fdb-a175-1db49a23bdcd_2125_dldesign_0_cycle1_af2pred (protein)
chain: SPYQKKLEEEAEEIIARARKLAEEAREAAKKAGPKIKSLADEAISYAAIARSLARDGVKYGEKYLELAKEELAKAEELAKEAVKLAKE

These binders were tested against VTCN1, Q7Z7D3.
VTCN1, Q7Z7D3, sequence (Q7Z7D3 whole entry): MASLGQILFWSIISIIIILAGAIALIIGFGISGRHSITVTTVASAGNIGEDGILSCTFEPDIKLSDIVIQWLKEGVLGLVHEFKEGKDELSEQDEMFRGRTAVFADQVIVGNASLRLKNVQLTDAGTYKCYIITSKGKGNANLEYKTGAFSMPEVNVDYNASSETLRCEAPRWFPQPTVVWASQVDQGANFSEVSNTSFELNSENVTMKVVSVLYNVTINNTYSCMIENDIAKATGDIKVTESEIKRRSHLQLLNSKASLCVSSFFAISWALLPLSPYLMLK

Binding in a display sort, inactive:
B1 not found, B2 not found, B3 not found, B4 not found, B5 not found, B6 not found, B7 not found, B8 not found, B9 not found, B10 not found, B11 not found, B12 not found, B13 not found, B14 not found, B15 not found, B16 not found, B17 not found, B18 not found, B19 not found, B20 not found, B21 not found, B22 not found, B23 not found, B24 not found, B25 not found, B26 not found, B27 not found, B28 not found, B29 not found, B30 not found, B31 not found, B32 not found, B33 not found, B34 not found, B35 not found, B36 not found, B37 not found, B38 not found
